HT1080 IDH1KD tx: HT-1080 IDH1 knockdown cell toxicity (counter line) | HT-1080 IDH1 knockdown viability, ATP luminescence, 48 h | Potency, µM (doses to about 46.1 µM), inactives show top-dose activity, negative = toxicity, usual class: cytotoxic | 360,000 compounds, 2% hits | AID 686971;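 also: 0% = DMSO wells and -100% = cell-free medium wells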
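IDH1KD HT-1080 cells, 750/well, RPMI + 5% FBS; compound pinned after 2 h settling; 48 h, 37 °C; CellTiter-Glo luminescence; % activity normalised to DMSO and no-cell wells; curves fitted, classed by r2 and efficacy.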
KB-V1 cytotox: kills drug-selected multidrug resistant KB-V1 cells; Potency, µM (titrated, usually from 46.1 µM), usual class: cytotoxic; KB-V1 MDR cells viability, CellTiter-Glo, 72 h; 400,000 compounds, 3.4% hits; also: % is scaled to controls: 0 for no effect and ±100 for the full control effect; nearly all actives have a fitted effect of over 60% in size
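Luminescent ATP read-out (CellTiter-Glo, 10 min) measures survival of drug-selected KB-V1 MDR cells after 72 h, 37 degrees C compound exposure. Medium: phenol-red-free DMEM, 10% FBS. Values from fitted concentration-response curves.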
MCF10A rerep: DNA re-replication induction in MCF 10a cells; MCF 10A DNA re-replication, Hoechst nuclear intensity, 48 h; Potency, µM (doses to about 46.1 µM), without a hit: at the top dose activity, positive = re-replication, usual class: activators; 350,000 compounds, 2.9% hits; also: % of control where 0% means no effect; nearly all actives have a fitted effect of over 50% in size
SW480 rereplic: DNA re-replication induction in SW480 cells | Potency, µM (highest dose often 46.1 µM), for the others: at the highest dose re-replication activation, actives largely listed as activators | 340,000 compounds, 1.8% hits | SW480 DNA re-replication, Hoechst DNA content imaging, 48 h | AID 624297; also: % of control where 0% means no effect; nearly all actives have a fitted effect of over 55% in size
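Compounds, transferred as 23 nL by pin tool, were incubated with cells for 48 hr; DNA content per nucleus was then quantified by Hoechst staining and fluorescence plate imaging.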
HT1080NT lethal: kills 2HG-producing HT-1080-NT fibrosarcoma cells | HT-1080-NT fibrosarcoma viability, CellTiter-Glo ATP luminescence, 48 h | Potency, µM (top dose mostly 46.1 µM), without a hit: top-dose activity, negative = less viability, hits mostly cytotoxic | 360,000 compounds, 1.6% hits | AID 686970;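 also: NT is the 2HG producing partner of a matched IDH1 knockdown line; 0% = DMSO-treated cells and -100% = media-only wells without cells; nearly all actives have a fitted effect of over 55% in size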
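Compounds were tested in concentration-response format on HT-1080-NT cells for 48 hours at 37 degrees C. Cell viability came from CellTiter-Glo luminescence; curves were classified by r2, response magnitude and activity.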
KB-3-1 tox: KB-3-1 parental cell cytotoxicity | KB-3-1 viability, CellTiter-Glo ATP luminescence, 72 h | Potency, µM (top dose mostly 46.1 µM), usual class: cytotoxic | 400,000 compounds, 1.4% hits; also: % is scaled to controls: 0 for no effect and ±100 for the full control effect; nearly all actives have a fitted effect of over 60% in size
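Luminescent ATP read-out (CellTiter-Glo) measures survival of drug-naive KB-3-1 cells after 72 h compound exposure at 37 °C. Titration series was screened from lowest to highest concentration, with DMSO vehicle plates as background controls.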
* marks the source's active call; other numbers are inactive results; i = inactive; ? = inconclusive; nt = no result given. Hits are enriched below; roughly 7.9% of the tested compounds scored in any of these assays. Calls follow the shape of the dose curve; as a rule, active = well fitted curve in the direction sought with a large enough effect; inconclusive = small, poorly fitted or top-dose-only effect, or another doubt; inactive = no such curve, though single readings can be large; an effect the other way counts as inactive or inconclusive. Potency is read from the fitted curve at half-maximal effect.

SMILES	HT1080 IDH1KD tx	KB-V1 cytotox	MCF10A rerep	SW480 rereplic	HT1080NT lethal	KB-3-1 tox
C[C@]12CCC(=O)C=C1CC[C@@H]1[C@@H]2CC[C@@]2(C)[C@H]1CC[C@]2(C)O	-10%	?	?	-10%	5%	i
CN(C)/C=c1\sc2c(C#N)cc(C(=O)c3ccc(Br)cc3)n2c1=O	4%	i	?	0%	4%	i
O=C(Oc1ccc2cc(Br)ccc2c1)N1CCCCCC1	nt	nt	?	0%	nt	nt
CC1(C)[C@@H](C=C(Cl)Cl)[C@@H]1C(=O)OCc1c(F)c(F)cc(F)c1F	nt	nt	2%	0%	nt	nt
Cc1cc(C)cc(-n2c(/C=C/c3cccc(F)c3)nc3ccccc3c2=O)c1	nt	?	nt	nt	nt	i
COCCCn1c(N)c(C(=O)NCc2ccco2)c2nc3ccccc3nc21	-9%	i	16µM*	18µM*	-1%	i
CCC(C)NC(=O)c1c(N)n(CCCOC)c2nc3ccccc3nc12 (stereo unspecified)	-4%	8.2µM*	4.1µM*	7.3µM*	-4%	i
O=C(c1ccc(Cl)cc1)C1CCCN(Cc2ccc3c(c2)OCCO3)C1 (stereo unspecified)	-13%	i	?	-15%	-2%	i
CSc1ccc(Cl)c(C(=O)OCC(=O)N2CCN(C(=O)c3ccco3)CC2)c1	8%	?	0%	?	0%	i
Cc1c(N=Cc2c(O)n(Cc3ccccc3)c(=O)[nH]c2=O)c(=O)n(-c2ccccc2)n1C	-6%	i	-8%	29µM*	0%	i
CC1=CC(O)C(O)C2(C)C1CC1OC(=O)C(O)C3C(C)C(O)C4(O)OCC13C42 (stereo unspecified)	?	i	17%	-4%	-12%	?
Cc1c(N=Nc2c(O)n(Cc3ccccc3)c(=O)[nH]c2=O)c(=O)n(-c2ccccc2)n1C	?	3.7µM*	20%	?	-14%	i
O=P(Nc1cccc(Cl)c1)(Oc1ccccc1)Oc1ccccc1	?	?	?	?	?	i
CCOC(=O)[C@]12Cc3cc(C)ccc3[C@H]1N(C)C(=O)c1cc(OC)ccc12	16µM*	i	nt	nt	?	7.3µM*
COCCCn1c(N)c(C(=O)Nc2ccccc2)c2nc3ccccc3nc21	?	i	?	21µM*	?	?
O=C(c1ccc(Cl)cc1)C1CCCN(Cc2ccc3ncccc3c2)C1 (stereo unspecified)	-28%	4.1µM*	?	-2%	-23%	?
Cc1nn(-c2ccccc2)c(Cl)c1/C=C(\CC(=O)O)c1nc2ccccc2s1	-2%	i	2%	-8%	-5%	i
C[C@H](O)[C@H]1CC[C@H]2[C@@H]3CCC4=CC(=O)CC[C@]4(C)[C@H]3CC[C@]12C	-3%	15µM*	?	-13%	-5%	i
CCc1ccc(OCC(=O)N2CCN(CCc3ccccn3)CC2)cc1	nt	i	nt	nt	nt	i
COc1ccc(CN2CCCC(C(=O)c3ccc(Cl)cc3)C2)c(OC)c1 (stereo unspecified)	9.2µM*	?	5%	1%	?	?
CC(C)CCOP(=O)(c1ccc(N(C)C)cc1)C(O)c1ccccc1 (stereo unspecified)	2%	i	-1%	?	-10%	i
COCC(C)N(C(=O)CCl)c1c(C)csc1C (stereo unspecified)	nt	nt	1%	-1%	nt	nt
CNC(=O)Oc1ccccc1C(=O)Nc1ccccc1	nt	nt	3%	1%	nt	nt

Source: PubChem BioAssay
